Results: PubChem BioAssay (Tox21)
Inconclusive results are not listed. Where a call stands in place of a potency, no number is given. A number with no mark means an inactive call. The source made the active and inactive calls. The call rests on the fitted dose curve; in most records, active means well fitted activation curve with a large enough effect in the repeat runs; inconclusive means weak or mixed curves; inactive means flat fitted curve, though single readings scatter.

test: Caspase-3/7 induction in HepG2 cells by small molecules, qHTS assay (AID 1346978); details: HepG2 caspase-3/7 activation, Caspase-Glo luminescence, 17 h; series mostly up to 92.4 µM; further: nearly all actives have a fitted effect of over 15% in size
Source text: National Center for Advancing Translational Sciences [NCATS] NIH Chemical Genomics Center [NCGC] U.S. Environmental Protection Agency [EPA] National Institutes of Environmental Health Sciences [NIEHS] National Toxicology Program [NTP] Assay overview: Apoptosis is a process of programmed cell death and plays a central role in the development of multicellular organisms. It is a highly regulated process and induces cell death by activating caspases, which are the members of cysteine aspartic acid-specific protease (caspase) family. Caspases involved in apoptosis are classified by their mechanism of action as initiator caspases (caspase-2, -8, -9 and -10) and executioner caspases (caspase-3, -6, and -7). Inhibition of apoptosis results in number of cancers, autoimmune diseases, inflammatory diseases and viral infection. To identify small molecule compounds that induce apoptosis, a homogeneous, luminescent Caspase-Glo 3/7 assay was used. Wild type HepG2 cells were used to screen Tox21 libraries for identifying caspase-3/7 activity inducers.
Assay Protocol Summary: HepG2 cells were dispensed at 2,000 per well in 5uL of culture medium into white solid bottom 1536-well plates (Corning Life Sciences, Corning, NY) using a Multidrop Combi (Thermo Scientific, Waltham, MA) dispenser. The assay plates were incubated at 37 C and 5% CO2 for 5hr, and then 23nL of compounds dissolved in DMSO and positive control were transferred using a Pintool station (Wako, San Diego, CA). The assay plates were incubated at 37C and 5% CO2 for 17hr. For caspase-3/7 activity read, 4uL of Caspase-Glo 3/7 reagent (Promega Corporation, Madison, WI) was added to each well of the assay plates using Flying Reagent Dispenser (FRD, Aurora Discovery, San Diego, CA) and incubated the assay plates at room temperature for 30min. The luminescence signal was quantified using a ViewLux plate reader (Perkin Elmer, Shelton, CT).
Potency means the concentration at half of the fitted maximal effect.

Row | SMILES | Potency | caspase activation
1 | O=C1OC(=O)C2CCCCC12 (stereo not given) | inactive | –
2 | CCC=O | inactive | –
3 | COC(=O)CC(C)=O | inactive | –
4 | CCCCCCCCCCCCCC=O | – | -1.41% [at 8.39 µM]
5 | CC1=CC(C)C(C=O)CC1 (stereo not given) | inactive | –
6 | Cc1cccc(C)c1NC(=O)C(C)N (stereo not given) | inactive | –
7 | N#Cc1ccc(C2CCCc3cncn32)cc1 (stereo not given) | inactive | –
8 | O=C(CCCN1CCN(c2ccccn2)CC1)c1ccc(F)cc1 | inactive | –
9 | CN1CCCC1 | inactive | –
10 | CC(=O)OCC(=O)[C@@]1(O)CCC2C3CCC4=CC(=O)CC[C@]4(C)C3[C@@H](O)C[C@@]21C (stereo not given in full) | inactive | –
11 | O=Cc1cccc([N+](=O)[O-])c1 | inactive | –
12 | O=c1cc(-c2ccccc2)oc2ccccc12 | inactive | –
13 | CN(C)CCCN1c2ccccc2CCc2ccc(Cl)cc21 | 61.1 µM (active) | –
14 | CC(C)(c1ccc(O)cc1)c1ccc(O)cc1 | inactive | –
15 | CCC(C)S (stereo not given) | – | -0.355% [at 3.27 µM]
16 | Cc1c(O)cccc1O | inactive | –
17 | CCOC(C)(C)C | inactive | –
18 | C[C@H](NC(CCc1ccccc1)C(=O)O)C(=O)N1CCC[C@H]1C(=O)O (stereo not given in full) | inactive | –
19 | FC1(F)C(F)(F)C(F)(F)C2(F)C(F)(F)C(F)(F)C(F)(F)C(F)(F)C2(F)C1(F)F (stereo not given) | inactive | –
20 | Nc1nc2c(ncn2COC(CO)CO)c(=O)[nH]1 | inactive | –

Row | SMILES | Potency | caspase activation
21 | CC(=O)Nc1ccc(S(N)(=O)=O)cc1 | inactive | –
22 | OCCCC1CCCCC1 | inactive | –
23 | COc1ccc2c(c1)CCCC2=O | inactive | –
24 | CCCCCCCCCCCCN(CCCCCCCCCCCC)CCCCCCCCCCCC | inactive | –
25 | C=COCC1CCC(CO)CC1 (stereo not given) | inactive | –
26 | ClC(Cl)(Br)Br | inactive | –
27 | CO/N=C(/C(=O)N[C@@H]1C(=O)N2C(C(=O)OCOC(=O)C(C)(C)C)=C(C)CS[C@H]12)c1csc(N)n1 | inactive | –
28 | C=CCOCC(CC)(CO)COCC=C | inactive | –
29 | CCCN1CCCC[C@H]1C(=O)Nc1c(C)cccc1C | inactive | –
30 | COc1ccccc1OCC(O)CN1CCN(CC(=O)Nc2c(C)cccc2C)CC1 (stereo not given) | inactive | –
31 | CC(C)(O)C(=O)c1ccccc1 | inactive | –
32 | CC/C=C\CCOC(C)=O | inactive | –
33 | NS(=O)(=O)c1cc(C(=O)NN2C[C@H]3[C@H]4CCC(C4)[C@H]3C2)ccc1Cl | inactive | –
34 | NS(=O)(=O)c1cc(C(=O)O)cc(N2CCCC2)c1Oc1ccccc1 | inactive | –
35 | CCCCCOC(=O)CCCCC | inactive | –
36 | NC(=O)c1ccc([N+](=O)[O-])cc1 | inactive | –
37 | C[N+](C)(C)CCCCCC[N+](C)(C)C | inactive | –
38 | CCO/C([O-])=N/c1c[n+](N2CCOCC2)no1 | inactive | –
39 | NC(CSCC(=O)O)C(=O)O (stereo not given) | inactive | –
40 | CC(C)=CCCC(C)CC(=O)O (stereo not given) | inactive | –
